Only some compounds are listed: those with a hit (about 4.6% of all), similar ones and a draw of the others.
ssDAF12 agonist: activators of S. stercoralis DAF-12 nuclear receptor | HEK293 ssDAF-12/GRIP1 lit1-tk-luc reporter, luminescence; % of 3 µM dafachronic acid response | activation, % at 6.8 µM | hit rate 1% among 370,000;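 active = activation above the mean over all tested compounds plus 3 SD, cut at about 0.9% in these data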;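 also: 0% = DMSO-only wells and 100% = 3 µM delta7-dafachronic acid wells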
hcDAF-12 act: H. contortus DAF-12 activation, primary screen. activation, % at 6.8 µM. HEK293 hcDAF-12 lit1-tk-luc reporter, luminescence; 0% DMSO, 100% Δ7-dafachronic acid. AID 652067. hit rate 1.4% among 370,000;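 active = activation above the mean of all tested compounds plus 3 SD, cut at about 5.5% in these data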;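 also: 100% = response to 3 µM Δ7-dafachronic acid high control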
Wee1 stabilizer: human Wee1 degradation inhibition, primary screen. hit rate 1.2% among 220,000. reporter increase, % at 5 µM. P30291. HeLa Luc-Wee1K328M stability, luciferase luminescence; 100% = proteasome inhibitor MG132 effect;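 active = activation above the mean of all tested compounds plus 3 SD, set per screening run, cut at about 8.8% in these data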;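 also: cells exposed to compound for 20 h before luminescence read; 0% = DMSO alone and 100% = MG132 at 30 µM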
Target sequence (P30291 whole entry K328M): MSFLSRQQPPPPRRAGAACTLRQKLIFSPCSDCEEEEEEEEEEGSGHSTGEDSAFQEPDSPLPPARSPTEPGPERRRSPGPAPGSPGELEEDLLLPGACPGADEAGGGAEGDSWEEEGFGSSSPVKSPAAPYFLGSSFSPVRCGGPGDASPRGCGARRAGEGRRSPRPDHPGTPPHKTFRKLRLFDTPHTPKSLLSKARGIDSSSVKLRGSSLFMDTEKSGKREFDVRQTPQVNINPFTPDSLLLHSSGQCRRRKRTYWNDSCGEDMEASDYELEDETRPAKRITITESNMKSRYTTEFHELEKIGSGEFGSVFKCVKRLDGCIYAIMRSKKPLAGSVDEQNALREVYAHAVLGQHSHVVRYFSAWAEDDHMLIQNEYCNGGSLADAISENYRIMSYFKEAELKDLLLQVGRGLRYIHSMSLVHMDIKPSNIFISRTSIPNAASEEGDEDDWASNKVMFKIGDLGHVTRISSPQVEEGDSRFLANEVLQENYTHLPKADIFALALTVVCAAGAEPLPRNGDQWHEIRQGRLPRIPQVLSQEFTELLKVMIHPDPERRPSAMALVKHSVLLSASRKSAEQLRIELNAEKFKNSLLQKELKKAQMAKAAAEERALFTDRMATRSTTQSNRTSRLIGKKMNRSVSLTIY
DAX1 inh-1: inhibitors of human orphan nuclear receptor DAX1 (NR0B1). P51843. HEK293 Gal4-DAX1 luciferase reporter, luminescence. inhibition, % at 6.75 µM. hit rate 0.99% among 340,000;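 active = inhibition above the mean over all tested compounds plus 3 SD, cut at about 4.2% in these data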;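 also: 0% = DAX1-transfected cells with DMSO and 100% = empty-vector control cells with DMSO; inhibition shows as a rise in luminescence from relieved DAX1 repression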
hgDAF-12 ag: hgDAF-12 agonism, primary luciferase screen; HEK293 GAL4-hgDAF12 UAS-luciferase reporter, agonist luminescence; normalized to butyrate control; activation, % at 6.8 µM; hit rate 1.8% among 370,000; AID 687014;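 active = activation above a cutoff set at the mean of all screened compounds plus 3 SD, cut at about 10% in these data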;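 also: 0% = DMSO wells and 100% = sodium butyrate wells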
DAX1 inh-2: DAX1 (NR0B1) inhibition, primary screen | HEK293T StAR-luciferase reporter, SF-1/DAX-1 repression relief | inhibition, % at 6.8 µM | hit rate 1.1% among 370,000 | AID 652010;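 active = inhibition above the mean over all tested compounds plus 3 SD, cut at about 3.6% in these data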;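 also: 0% = DAX-1 cells with DMSO and 100% = cells lacking DAX-1 with DMSO; higher inhibition means more luminescence from relief of DAX-1 repression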
Starred values were filed as active, the others as inactive; · = no result shown.

SMILES | ssDAF12 agonist | hcDAF-12 act | Wee1 stabilizer | DAX1 inh-1 | hgDAF-12 ag | DAX1 inh-2
O=C(COc1ccc(Cl)cc1Cl)NC(=S)Nc1ccccc1C(=O)O | · | · | 2 | · | · | ·
CNc1ccccc1C(=O)OCC(=O)N1CCc2ccccc2C1 | -1 | 0 | · | 0 | 2 | 1
COc1ccccc1CCn1cnc(-c2cccc(F)c2)c1CC(C)C | -1 | -2 | · | · | -3 | -2
COc1ccc(NC2=Nc3ccccc3CC2)cc1 | 0 | 3 | -1 | 2 | 11* | 3
CC(C)CCN1C(=O)c2ccc(C(=O)NCC3CCCO3)cc2C1=O (centres undefined) | -1 | 0 | 9.6* | 0 | -1 | -1
COc1ccc(-c2ccc(/C=N/N3C(=O)C4C5C=CC(C6CC56)C4C3=O)o2)c([N+](=O)[O-])c1 (centres undefined) | -1 | -3 | -3 | 4.4* | -3 | -1
Cc1cc(C(=O)Nc2ccc3c(c2)OCCO3)co1 | 1 | 6.1* | -3 | 1 | 9 | 4.1*
COc1cccc(-c2ncc3ccccc3c2COC(=O)CCCC(=O)O)c1 | 0 | -2 | · | 1 | 0 | 1
CCOc1ccc(NC(=O)Nc2ccc3nccnc3c2)cc1 | -1 | -2 | 9.4* | 0 | 1 | -1
NC(=O)Nc1ccccc1C(=O)N1CCC(O)(c2ccc(Cl)cc2)CC1 | · | · | 2 | 5.4* | · | ·
CSc1ncnc2c1ncn2CCCNCCCN1CCCC1=O | -1 | -2 | · | 0 | -1 | 1
O=C1CC(N2CCN(c3ccc(C(=O)c4ccc(F)cc4)cc3)CC2)C(=O)N1 (centres undefined) | -1 | 1 | 8.9* | 0 | 2 | -1
Cc1nc2ccccc2nc1OCc1ccc([N+](=O)[O-])cc1 | -2 | -2 | 10* | 0 | 0 | 0
CC(/C=C/C=C/c1ccccc1)=N/NC(=O)C(O)c1ccccc1 (centres undefined) | -1 | -2 | 3 | 2 | 1 | 0
CSc1nc(-c2ccccc2)cn1-c1ccc(NC(C)=O)cc1 | -1 | 3 | -4 | -1 | 5 | 1
COc1ccc2nc(NCc3ccccc3)[nH]c2c1 | -2 | 2 | 2 | 2 | 7 | -1
O=C1C(c2ccncc2)=C(O)c2ccccc21 | 0 | 6.4* | 0 | 0 | 11* | 4.3*
CN(CC(=O)Nc1ccc(F)c(F)c1F)C(=O)C1CCC1 | -1 | 3 | · | 0 | -2 | -1
CCOC(=O)/C(=C\c1ccccc1)C(=O)CCN1CCOCC1 | -1 | -1 | · | 1 | 1 | -1
CC(=O)NC(C)C(=O)N1CCCC1C(=O)N1CCCC1C(=O)NC(C)C(=O)NC1C(=O)NC(CC(C)C)C(=O)NC2CCCCNC(=O)CCC(C(=O)NC(Cc3ccc(O)cc3)C(=O)O)NC(=O)C3CCC(=O)OCC(NC(=O)C4CCCN4C(=O)C(Cc4c[nH]c5ccccc45)NC2=O)C(=O)NC(CC(=O)OC1C)C(=O)NC(Cc1c[nH]c2ccccc12)C(=O)N3 (centres undefined) | 0 | -1 | · | · | -2 | 0
CC(=O)Nc1ccc(CN2CCCC(C(=O)c3cccc(C(F)(F)F)c3)C2)cc1 (centres undefined) | -1 | -1 | 3 | 0 | -4 | 0
COc1ccc(NC(C)=O)cc1NC(C)C(=O)Nc1ccccc1F (centres undefined) | -1 | 1 | -2 | 5.7* | -2 | 0
COc1ccccc1N1C[C@@H]2C[C@@H](c3ccco3)N3CCC[C@@]23C1=O | -1 | -1 | -1 | 4.9* | -1 | 0
O=C(CSc1nnc2c3ccccc3c3ccccc3c2n1)Nc1ccccc1F | -1 | 5.8* | -2 | 0 | 0 | 0
COc1ccc(-c2noc(-c3ccc4c(c3)OCO4)n2)cc1 | -1 | 1 | 1 | 0 | 3 | 1
SMILES | ssDAF12 agonist | hcDAF-12 act | Wee1 stabilizer | DAX1 inh-1 | hgDAF-12 ag | DAX1 inh-2
Cc1cc(C)cc(N(CC(=O)NC2CCCC2)C(=O)C2(C)CC(=O)N=C3C=CC=CN32)c1 (centres undefined) | -1 | -1 | 11* | 2 | 1 | 0
OC[C@H]1O[C@@H](c2nc(-c3cccc4ccccc34)no2)[C@H](O)[C@@H]1O | 0 | 1 | · | · | 13* | 1
C[C@H](CO)N1C[C@H](C)[C@@H](CN(C)S(=O)(=O)c2ccc(-n3cccn3)cc2)OCc2cnnn2CCCC1=O | -2 | -3 | · | -1 | 0 | -1
O=C(Nc1nc2ccccc2[nH]1)c1cc(F)cc(F)c1 | 1 | 5.6* | · | 1 | 10 | 2
Cc1ccc(/C=N/n2c(C)nc3ccccc3c2=O)o1 | -1 | 1 | -1 | 4.5* | 2 | 0
C=CCC1(CC=C)CCCN1C(=O)c1ccc2oc(CCCC)nc2c1 | 0 | 6.3* | · | 4.9* | 12* | 1
N/C(=N\OC(=O)c1ccc(Cl)c(Cl)c1)c1cccnc1 | -1 | 0 | 0 | -1 | 2 | 0
CCC(=O)N/C(N)=N/c1nc2ccccc2o1 | -1 | 2 | 2 | 5.4* | 7 | 2
CC1CN(S(=O)(=O)c2cc(C(=O)NCCC3=CCCCC3)ccc2Cl)CC(C)O1 (centres undefined) | -1 | 1 | · | -1 | 6 | 3.8*
COc1cccc(-c2cc(NC=O)c3ncc(-c4ccc(C(C)=O)cc4)n3c2)c1 | 0 | 5 | · | · | 11* | -5
O=c1ccn([C@@H]2O[C@H](CNS(=O)(=O)C3CC3)[C@@H](O)[C@H]2O)c(=O)[nH]1 | -1 | -1 | · | 2 | 4 | 1
CCc1nc(N[C@@H](Cc2c[nH]c3ccccc23)C(=O)O)c2oc3ccccc3c2n1 | 0 | 3 | 0 | 0 | 3 | 0
CC(=O)Nc1ccc(NC(=O)CSc2nc(=O)n(Cc3cccnc3)c3c2CCC3)cc1 | -1 | -1 | · | 2 | -1 | -1
Cn1ccnc1SCc1ccc([N+](=O)[O-])cc1 | -2 | 1 | -1 | 1 | 0 | 0
OCCNc1nc(-c2ccccc2)nc2ccccc12 | 1.1* | 1 | 0 | 0 | 5 | 0
COC(=O)c1ccc2nc(-c3ccccc3)c(Cc3cccc(Cl)c3)n2c1 | 1.2* | 4 | · | · | 9 | 2
CCC(C)C(NC(=O)c1ccccc1)C(=O)Nc1ccc(S(=O)(=O)Nc2cc(C)nc(C)n2)cc1 (centres undefined) | -1 | 1 | · | -1 | 3 | 1
Nc1ncnc2c1ncn2[C@@H]1O[C@H](C(=O)N2CCC[C@@H]2C(=O)OCc2ccccc2)[C@@H](O)[C@H]1O | -1 | -1 | · | · | 12* | -1
Cc1ccc(-c2cnn(-c3cccc([N+](=O)[O-])c3)c2N)cc1 | -1 | -1 | 1 | 2 | 11* | 0
Cc1ccccc1-c1cccc2c3c([nH]c12)[C@@H]1C[C@H]2[C@@H](C(=O)N1CC3)[C@H](C)ON2C | 0 | 0 | · | · | 2 | 0
